Assay outcomes: PubChem BioAssay, National Center for Advancing Translational Sciences (NCATS)
HT1080 IDH1KD tx: HT-1080 IDH1 knockdown cell toxicity (counter line); HT-1080 IDH1 knockdown viability, ATP luminescence, 48 h; Potency, µM (series often up to 46.1 µM), without a hit: top-dose activity, negative = toxicity, hits mostly cytotoxic; 360,000 compounds, 2% hits; AID 686971;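 also: potency is read from the fitted curve at half-maximal effect; 0% = DMSO wells and -100% = cell-free medium wells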
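Viability of IDH1-knockdown HT-1080 fibrosarcoma cells was assessed by CellTiter-Glo after 48 h at 37 °C with titrated compound; concentration-effect curves were classified by fit quality and response size.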
DT40 TDP1 no CPT: qHTS for Inhibitors of human tyrosyl-DNA phosphodiesterase 1 (TDP1): qHTS in cells in absence of CPT; 420,000 compounds, 15% hits; Potency, µM (titrated, usually from 46.2 µM), for inactives: at the highest dose activity change, negative = growth inhibition, usual class: inhibitors; DT40 Tdp1-/- hTDP1 cells, no CPT, ATP luminescence, 48 h; also: potency is read from the fitted curve at half-maximal effect; nearly all actives have a fitted effect of over 55% in size
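Readout: luminescence from CellTiter-Glo after 30 min in the dark at RT. Cells: DT40 Tdp1-/- with stable hTDP1, 400/well. Exposure: compounds alone, ≥48 hr, 37 °C.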
DT40 TDP1 CPT: growth inhibition of DT40 Tdp1-/-;hTDP1 cells with camptothecin (screen for TDP1 inhibitors) | AID 686979 | chicken DT40 Tdp1-/-;hTDP1 cells + 20 nM CPT, ATP luminescence, 48 h | Potency, µM (highest dose often 46.2 µM), without a hit: at the top dose activity change, negative = growth inhibition, most hits filed as inhibitors | 420,000 compounds, 12% hits; also: potency is read from the fitted curve at half-maximal effect; nearly all actives have a fitted effect of over 55% in size
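Cell growth measured by CellTiter-Glo luminescence after a minimum 48 h, 37 C compound exposure with 20 nM CPT in Tdp1-knockout DT40 cells stably expressing hTDP1, seeded 400/well; qHTS titration format.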
HT1080NT lethal: kills 2HG-producing HT-1080-NT fibrosarcoma cells; AID 686970; Potency, µM (highest dose often 46.1 µM), inactives show at the highest dose activity, negative = less viability, most hits filed as cytotoxic; 360,000 compounds, 1.6% hits; HT-1080-NT fibrosarcoma viability, CellTiter-Glo ATP luminescence, 48 h;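 also: NT is the 2HG producing partner of a matched IDH1 knockdown line; potency is read from the fitted curve at half-maximal effect; 0% = DMSO-treated cells and -100% = media-only wells without cells; nearly all actives have a fitted effect of over 55% in size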
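Viability of the 2HG-overproducing fibrosarcoma line after 48 hours of compound exposure at 37 degrees C was determined by luminescence with CellTiter-Glo, and concentration-effect curves were then fitted and categorized.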
IL1B secr inh: inflammasome signaling inhibition, IL-1 beta readout. activity change, % at 57.5 µM. 360,000 compounds, 4.7% hits. AID 743279. THP-1 LPS/ATP IL-1B secretion, AlphaLISA, 16 h; hits give low values; in the data active = activity change below about -50%; inconclusive = mostly about -30% to -49%
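THP-1 cells pretreated 1 hr with compounds (up to 57.5 uM final), then stimulated with LPS (250 ng/mL final) plus ATP (1.25 mM final); secreted IL-1B measured by AlphaLISA after 16 hr, decreased signal indicating inhibition.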
* = called active by the depositor; ? = inconclusive; nt = no result shown; ! = not active in a repeat. Sampled rows, rich in hits. Any-hit rate of the full collection: about 19%. Unless noted, calls follow the shape of the dose curve; as a rule, active = well fitted curve in the direction sought with a large enough effect; inconclusive = small, poorly fitted or top-dose-only effect, or another doubt; inactive = no such curve, though single readings can be large; an effect the other way counts as inactive or inconclusive. Unless noted, % is scaled to controls: 0 for no effect and ±100 for the full control effect.

SMILES	HT1080 IDH1KD tx	DT40 TDP1 no CPT	DT40 TDP1 CPT	HT1080NT lethal	IL1B secr inh
Cc1onc(C(=O)NN)c1-c1csc(COc2ccc(Cl)cc2)n1	-29%	15µM*	21µM*	-27%	-24
COCCCNc1nc2c(c(=O)n(Cc3cccc(Br)c3)c(=O)n2C)n1C	-28%	?	-30%	-2%	28
COc1ccccc1NC(=O)CCc1nc(-c2ccccc2F)no1	0%	-23%	?	-1%	9
O=C(COC(=O)/C=C/c1ccc(OC(F)F)cc1)Nc1cccc(S(=O)(=O)N2CCOCC2)c1	-3%	21µM*	?	1%	-11
COc1ccc2c(c1)c1c(c(=O)n(-c3ccc(F)c(Cl)c3)c(=O)n1CC(=O)N1CCCC1)n2C	nt	12%	-1%	nt	nt
Cc1ccc(NS(=O)(=O)c2ccc(-n3cccn3)cc2)c(Br)c1	-22%	16µM*	18µM*!	-2%	23
CC(=O)c1ccc(N2CCN(c3ncnc4c3c(-c3ccccc3)cn4-c3ccc(C)c(Cl)c3)CC2)cc1	nt	9%	-2%	nt	nt
CS(=O)(=O)c1nc(S(=O)(=O)c2ccc(Cl)cc2)c(N2CCCCCC2)s1	-5%	25%	-18%	-13%	8
Cc1ccc(NC(=O)c2cc(-c3ccco3)nc3ccccc23)cc1S(=O)(=O)N1CCOCC1	-2%	29µM*	?	-19%	5
COc1ccc(CC(=O)NNS(=O)(=O)c2ccccc2)cc1OC	4%	-14%	1%	?	0
Cc1cc(=O)[nH]c(N/N=C/C2=C(N3CCOCC3)C(=C\c3ccc(Cl)cc3)/CC2)n1	-28%	16µM*	21µM*	-28%	14
Nc1ccn([C@@H]2O[C@H](CO)[C@@H](O)[C@@H]2O)c(=O)n1	?	0.16µM*	0.12µM*	-8%	61
CC(C(=O)Nc1ccc(F)c(F)c1F)N(C)Cc1cccs1 (stereo unspecified)	8%	-2%	?	25%	0
Cc1cc(C)nc(NC(=O)c2cc([N+](=O)[O-])cc([N+](=O)[O-])c2)n1	1%	?	-6%	-5%	25
COc1cccc(NC(=O)c2ccc(S(=O)(=O)N3CCCC3)cc2)c1	-4%	-6%	1%	-14%	?
N/C(=N/OC(=O)c1ccc(Cl)cc1)c1ncc([N+](=O)[O-])s1	8%	21µM*	16µM*	22%	-6
CN[C@H]1C[C@H]2c3[nH]c4ccccc4c3CCN2C(=O)[C@H]1[C@H](C)O	1%	?	-3%	-1%	14
O=C(c1ccc(NC(=S)NCc2ccco2)cc1)N1CCOCC1	-4%	-2%	-3%	-7%	0
C=CCn1c(SCc2nc3ccccc3nc2C)nnc1-c1ccoc1C	-4%	-21%	-17%	-2%	15
CC(O)(c1ccc(F)c(F)c1)c1nc(-c2ccccc2)cs1 (stereo unspecified)	?	13µM*	?	?	-10
COc1ccc(NC(=O)COc2nsnc2N2CCCCC2)cc1	4%	18µM*	12µM*	-13%	-10
C#CCNC(=O)C1=C[C@@H](c2ccc(Br)cc2)C[C@@H](OCCCCO)O1	7%	-14%	-9%	3%	-6
CC(=O)C1=C(O)C(=O)N(c2ccccn2)C1c1ccccc1[N+](=O)[O-] (stereo unspecified)	1%	16µM*	?	11%	43
CC1CCN(S(=O)(=O)c2nnc(NC(=O)c3ccccc3Br)s2)CC1	-5%	-12%	-26%	0%	?
COc1ccc(-c2nc(NC(=O)c3cc(C(C)(C)C)nn3C)sc2C)cc1	?	21µM*	?	16µM*	-24
SMILES	HT1080 IDH1KD tx	DT40 TDP1 no CPT	DT40 TDP1 CPT	HT1080NT lethal	IL1B secr inh
COC(=O)c1ccc(NC2=CC(=O)CC(C)(C)C2)cc1	?	23µM*	23µM*	?	?
Cc1ccc(-n2ccc(=O)c(C(=O)Nc3ccc(S(=O)(=O)Nc4nccs4)cc3)n2)cc1	-7%	-28%	-26%	-16%	-18
CC(C)Cn1c(SCC(=O)NCc2ccc(Cl)cc2)nnc1-c1cccc(S(=O)(=O)N2CCOCC2)c1	-16%	21µM*	?	?	-1
O=C1CC(c2ccccc2)NN1 (stereo unspecified)	9%	?	?	3%	18
CCc1ccccc1NC(=O)N[C@H](C(=O)O)C(C)CC (stereo partly specified)	6%	15µM*	?	1%	20
CCOC(=O)C1CCN(c2nc(-c3ccc(Br)cc3)nc3ccccc23)CC1	-1%	4.1µM*	5.8µM*	-15%	0
CC(C)c1ccc(C(=O)N(c2ccccn2)C(C)c2ccco2)cc1 (stereo unspecified)	6%	23µM*	?	4%	15
CCN(CC)c1ccc(C=NCCNS(=O)(=O)c2ccc(C)cc2)cc1	-4%	-2%	5%	-11%	-9
CN(C)c1ccc(-c2csc(C(O)c3ccc(F)c(F)c3)n2)cc1 (stereo unspecified)	?	15µM*	16µM*	?	-15
Cc1ccc(-n2ncc3c(N4CCCCC4)ncnc32)cc1Cl	nt	?	-19%	nt	nt
C=CCNC(=O)C(=O)NCC(c1ccc2c(c1)OCO2)N1CCN(c2ccc(F)cc2)CC1 (stereo unspecified)	-13%	?	16µM*	-1%	36
COc1cccc(C(O)c2nc(-c3ccccc3C)cs2)c1 (stereo unspecified)	-22%	18µM*	?	-7%	22
CC1CCc2c(C(=O)NCc3ccco3)csc2C1 (stereo unspecified)	-1%	15µM*	?	14%	-79*
O=C(c1cc(Cl)cc(Cl)c1)N1CCC2CC1c1cc(-c3ccc4c(c3)OCO4)ccc12 (stereo unspecified)	6%	?	?	5%	25
CCNC(=O)N1C[C@H]2CON(C)[C@H]2C[C@H]1c1ccccc1Br	21%	-23%	-11%	5%	-2
Cc1ccc(N/C=C(\C#N)S(=O)(=O)c2ccccc2)cc1	1%	-12%	-6%	-7%	-20
Cc1ccccc1N1CCN(C2CCCN(C(=O)c3csc(C(C)C)n3)C2)CC1 (stereo unspecified)	-14%	?	?	-9%	-8
COc1ccc(C(CNC(=O)c2ccc(S(=O)(=O)N(C)C)cc2)N2CCCC2)cc1 (stereo unspecified)	17%	-21%	-21%	18%	-5
CCCn1c(=N)c(C(=O)NC2CCCC2)cc2c(=O)n3cccc(C)c3nc21	-1%	12µM*	?	0%	-21
CN(C)CCCn1c(SCC(=O)N2c3ccccc3Sc3ccccc32)nc2ccccc2c1=O	?	23µM*	?	18µM*	-102*
COC(=O)c1cnn(-c2ccc(C(=O)Nc3ccc(C(C)=O)cc3)cc2)c1N	nt	-12%	-3%	nt	nt
